According to PubChem BioAssay (Tox21):
“And” between values parts separate entries of the source, which are not always exact repeats. Equal values may be shown once. Results filed as inconclusive are left out. The source made the active and inactive calls. Unless noted, calls follow the shape of the dose curve; as a rule, active = well fitted curve in the direction sought with a large enough effect in the repeat runs; inconclusive = weak or mixed curves; inactive = no such curve, though single readings can be large; an effect the other way counts as inactive or inconclusive.

Columns and labels:
[1] = biological target: Thyrotropin receptor (Homo sapiens) (UniProt P16473); assay: qHTS assay to identify small molecule agonists of the thyroid stimulating hormone receptor (TSHR) signaling pathway (AID 1224843; calls by dose curve; also: nearly all actives have a fitted effect of over 45% in size)
How it was run: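 HEK293 cells stably bearing the thyrotropin receptor were plated at 800 cells/well and challenged with compound (30 min, RT). Accumulated cAMP was quantified via cAMP-d2 competing for cryptate-tagged antibody.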

[2] = qHTS assay to identify small molecule agonists of the hypoxia (HIF-1) signaling pathway - cell viability counter screen (AID 1224844; calls by dose curve; also: nearly all actives have a fitted effect of over 50% in size)
How it was run: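 HRE-bla ME-180 cells, 2,000/well in 0.5% dialyzed FBS medium, treated 17 h at 37C with compounds. Viability read in the same wells as the bla reporter, by CellTiter-Glo luminescence after 30 min at room temperature.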

[3] = qHTS assay to identify small molecule agonists of H2AX (AID 1224845; active = well fitted activation curve with a large enough effect in the signal ratio in the repeat runs, not every such curve was filed as active; the % refers to the signal ratio)
How it was run: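 Phospho-H2AX Ser139 measured by HTRF (ex 320 nm; em 665 and 620 nm) after 24 hr antibody incubation. Compounds, 15 concentrations, 0.76% DMSO, were applied to CHO-K1 cells for 3hr at 37C before lysis.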

[4] = qHTS assay to identify small molecule agonists of the hypoxia (HIF-1) signaling pathway (AID 1224846; active = well fitted activation curve with a large enough effect in the signal ratio in the repeat runs, not every such curve was filed as active; the % refers to the signal ratio)
How it was run: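 HRE-bla ME-180 beta-lactamase reporter cells in medium with 0.5% dialyzed FBS, pre-incubated 5 h then exposed to compounds 17 h at 37C, 5% CO2; reporter induction read with CCF4-AM FRET substrate.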

[5] = qHTS assay to identify small molecule agonists of H2AX - cell viability counter screen (AID 1224847; calls by dose curve;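 also: wild-type CHO-K1 cells; top concentration of the series differs between compounds; nearly all actives have a fitted effect of over 30% in size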)
How it was run: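 For this counter screen, overnight-attached CHO-K1 cells received test compounds (15 concentrations, 0.76% DMSO final); 3 hr later at 37C, CellTiter-Glo reagent was added and luminescence recorded after 30 min at room temperature.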

[6] = qHTS assay to identify small molecule agonists of the estrogen related receptor (ERR) signaling pathway from Tox21 library (AID 1224849; calls by dose curve; also: nearly all actives have a fitted effect of over 15% in size)
How it was run: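 ERR reporter cells (NTP line) pre-incubated 6 hours at 37 C, then exposed to compounds for 18 hours at 37 C. ONE-Glo luciferase luminescence was read after 30 minutes at room temperature.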

[7] = qHTS RealTime-Glo MT Cell Viability Assay in HepG2 cells - 24 hour (AID 1224867); also: nearly all actives have a fitted effect of over 50% in size
How it was run: (§1)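 Cells + NanoLuc/prosubstrate dispensed (600 cells/well) → 5 h at 37 C/5% CO2 → compounds in DMSO transferred → 40 h incubation at 37 C, luminescence read at 0, 8, 16, 24, 32, 40 h.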

[8] = qHTS RealTime-Glo MT Cell Viability Assay in HEK293 cells - 32 hour (AID 1224868); also: top concentration of the series differs between compounds; nearly all actives have a fitted effect of over 50% in size
How it was run: (§2)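 Tox21 10K qHTS, HEK293, 600 cells/well, RealTime-Glo reagent co-dispensed with cells; 5 h preincubation, compound by pintool, 37 C, luminescence at 0–40 h.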

[9] = A CellTox Green Cytotoxicity Assay to monitor cytotoxicity in HEK293 cells - 0 hour (AID 1224869); also: nearly all actives have a fitted effect of over 50% in size
How it was run: (§3)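 HEK293 cells, 600/well, were preincubated 5 hours and then exposed to compounds at 37 C for up to 40 hours. A cell-impermeant cyanine dye staining dead-cell DNA was read by fluorescence at 0, 8, 16, 24, 32 and 40 h time points.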

[10] = qHTS RealTime-Glo MT Cell Viability Assay in HepG2 cells - 40 hour (AID 1224870); also: nearly all actives have a fitted effect of over 50% in size
How it was run: (§4)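 Real-time viability: cells seeded at 600 per well together with NanoLuc and cell-permeant prosubstrate, compounds added after 5 h incubation. Luminescence tracked at 0, 8, 16, 24, 32 and 40 h of exposure.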

[11] = A CellTox Green Cytotoxicity Assay to monitor cytotoxicity in HEK293 cells - 40 hour (AID 1224871); also: nearly all actives have a fitted effect of over 45% in size
How it was run: as §3

[12] = qHTS RealTime-Glo MT Cell Viability Assay in HEK293 cells - 16 hour (AID 1224872)
How it was run: as §2

[13] = qHTS RealTime-Glo MT Cell Viability Assay in HepG2 cells - 8 hour (AID 1224873); also: nearly all actives have a fitted effect of over 55% in size
How it was run: as §4

[14] = qHTS RealTime-Glo MT Cell Viability Assay in HEK293 cells - 40 hour (AID 1224874); conditions: RealTime-Glo luminescence; max response: hits give low values; also: nearly all actives have a fitted effect of over 50% in size
How it was run: (§5)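 600 cells/well were plated with the nonlytic NanoLuc/prosubstrate reagent, pre-incubated 5 h, then given 23 nL of compound in DMSO. Incubation at 37 C for 40 h, with luminescence from viable-cell-reduced substrate read repeatedly from 0 h.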

[15] = A CellTox Green Cytotoxicity Assay to monitor cytotoxicity in HEK293 cells - 24 hour (AID 1224875); also: series mostly up to about 77 µM; nearly all actives have a fitted effect of over 45% in size
How it was run: as §3

[16] = A CellTox Green Cytotoxicity Assay to monitor cytotoxicity in HepG2 cells - 16 hour (AID 1224876); also: nearly all actives have a fitted effect of over 45% in size
How it was run: (§6)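 HepG2 cells, 600/well, preincubated 5 h with CellTox Green dye, then exposed to Tox21 compounds in DMSO at 37 C for up to 40 h. Dead-cell DNA fluorescence read at the indicated time point.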

[17] = qHTS RealTime-Glo MT Cell Viability Assay in HepG2 cells - 32 hour (AID 1224877); also: nearly all actives have a fitted effect of over 55% in size
How it was run: as §1

[18] = A CellTox Green Cytotoxicity Assay to monitor cytotoxicity in HepG2 cells - 24 hour (AID 1224878); also: nearly all actives have a fitted effect of over 45% in size
How it was run: as §6

[19] = A CellTox Green Cytotoxicity Assay to monitor cytotoxicity in HepG2 cells - 40 hour (AID 1224879); also: nearly all actives have a fitted effect of over 40% in size
How it was run: as §6

[20] = qHTS RealTime-Glo MT Cell Viability Assay in HEK293 cells - 0 hour (AID 1224880)
How it was run: as §5
% is scaled to controls: 0 for no effect and ±100 for the full control effect.

Thyrotropin receptor (Homo sapiens), sequence (P16473 whole entry, looked up): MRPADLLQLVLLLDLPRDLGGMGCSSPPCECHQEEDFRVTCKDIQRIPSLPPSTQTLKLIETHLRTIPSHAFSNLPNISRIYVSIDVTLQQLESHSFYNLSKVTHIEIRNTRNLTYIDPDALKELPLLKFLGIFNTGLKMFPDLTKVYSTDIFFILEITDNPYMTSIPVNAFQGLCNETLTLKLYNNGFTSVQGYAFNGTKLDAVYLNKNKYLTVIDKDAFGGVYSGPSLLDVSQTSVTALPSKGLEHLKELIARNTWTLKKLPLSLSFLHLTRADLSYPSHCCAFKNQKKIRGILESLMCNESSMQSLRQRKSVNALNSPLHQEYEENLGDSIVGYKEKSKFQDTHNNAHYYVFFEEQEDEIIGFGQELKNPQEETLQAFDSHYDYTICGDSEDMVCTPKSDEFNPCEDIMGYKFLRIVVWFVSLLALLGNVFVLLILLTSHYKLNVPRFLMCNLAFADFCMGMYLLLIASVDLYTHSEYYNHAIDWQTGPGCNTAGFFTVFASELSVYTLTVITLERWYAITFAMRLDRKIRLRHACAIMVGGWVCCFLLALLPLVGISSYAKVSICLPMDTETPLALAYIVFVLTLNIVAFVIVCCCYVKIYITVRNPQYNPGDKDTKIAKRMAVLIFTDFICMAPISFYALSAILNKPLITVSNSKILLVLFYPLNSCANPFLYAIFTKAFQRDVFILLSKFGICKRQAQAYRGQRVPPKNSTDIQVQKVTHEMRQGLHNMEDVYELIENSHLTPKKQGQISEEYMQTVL

Cc1ccc(S(=O)(=O)N=C=O)cc1
inactive: outcome [1] | outcome [2] | outcome [3] | outcome [4] | outcome [5] | outcome [6] | Potency [7] | Potency [8] | outcome [9] | outcome [10] | Potency [11] | Potency [12] | Potency [13] | max response [14] 0.611% and -0.578% | Potency [15] | outcome [16] | outcome [17] | Potency [18] | Potency [19] | outcome [20]

C=Cc1ccc(C)cc1
inactive: outcome [1] | outcome [2] | outcome [3] | outcome [4] | outcome [5] | Potency [7] | Potency [8] | outcome [9] | outcome [10] | Potency [11] | Potency [12] | Potency [13] | max response [14] -4.48% and 7.7% | Potency [15] | outcome [16] | outcome [17] | Potency [18] | Potency [19] | outcome [20]

C=CC(C)CCCC(C)(C)O (stereo not given)
inactive: outcome [1] | outcome [2] | outcome [3] | outcome [4] | outcome [5] | Potency [7] | outcome [10] | Potency [11] | Potency [12] | Potency [13] | max response [14] 5.11% and 3.85% | Potency [15] | outcome [16] | outcome [17] | Potency [18] | Potency [19] | outcome [20]

O=[N+]([O-])c1ccc2nc[nH]c2c1
inactive: outcome [1] | outcome [2] | outcome [3] | outcome [4] | outcome [5] | Potency [7] | Potency [8] | outcome [9] | outcome [10] | Potency [11] | Potency [12] | Potency [13] | Potency [15] | outcome [16] | outcome [17] | Potency [18] | Potency [19] | outcome [20]

COC(=O)c1cccnc1
inactive: outcome [1] | outcome [2] | outcome [3] | outcome [4] | outcome [5] | outcome [6] | Potency [7] | Potency [8] | outcome [9] | outcome [10] | Potency [11] | Potency [12] | Potency [13] | Potency [15] | outcome [16] | outcome [17] | Potency [18] | Potency [19] | outcome [20]

O=C1C(c2[nH]c3ccccc3c2O)=Nc2ccccc21
inactive: outcome [1] | outcome [3] | outcome [4] | outcome [5] | outcome [6] | Potency [7] | Potency [8] | outcome [9] | outcome [10] | Potency [11] | Potency [12] | Potency [13] | max response [14] 4.84% | Potency [15] | outcome [16] | outcome [17] | Potency [18] | Potency [19] | outcome [20]

OC1C(O)C(O)C(O)C(O)C1O (stereo not given)
inactive: outcome [1] | outcome [2] | outcome [3] | outcome [4] | outcome [5] | Potency [7] | Potency [8] | outcome [9] | outcome [10] | Potency [11] | Potency [12] | Potency [13] | max response [14] 9.45% and 0% | Potency [15] | outcome [16] | outcome [17] | Potency [18] | Potency [19] | outcome [20]

CSc1ccc(Cl)cc1
inactive: outcome [1] | outcome [2] | outcome [3] | outcome [4] | outcome [5] | Potency [7] | outcome [10] | Potency [11] | Potency [12] | Potency [13] | max response [14] -0.983% and -3.28% | Potency [15] | outcome [16] | outcome [17] | Potency [18] | Potency [19] | outcome [20]

CCCCOC(=O)c1ccc(N)cc1
inactive: outcome [1] | outcome [2] | outcome [3] | outcome [5] | Potency [7] | Potency [8] | outcome [9] | outcome [10] | Potency [11] | Potency [12] | Potency [13] | max response [14] 0.814% | Potency [15] | outcome [16] | outcome [17] | Potency [18] | Potency [19] | outcome [20]

CN(C)c1ccc(O)c2c1C[C@H]1C[C@H]3[C@H](N(C)C)C(=O)C(C(N)=O)=C(O)[C@@]3(O)C(=O)C1=C2O
inactive: outcome [1] | outcome [2] | outcome [3] | outcome [4] | outcome [5] | Potency [7] | Potency [8] | outcome [10] | Potency [11] | Potency [12] | Potency [13] | max response [14] -2.64% and -1.12% | Potency [15] | outcome [16] | outcome [17] | Potency [18] | Potency [19] | outcome [20]

CC(C)=CCl
inactive: outcome [1] | outcome [2] | outcome [3] | outcome [4] | outcome [5] | Potency [7] | Potency [8] | outcome [9] | outcome [10] | Potency [11] | Potency [12] | Potency [13] | Potency [15] | outcome [16] | outcome [17] | Potency [18] | Potency [19] | outcome [20]

CCOC(=O)n1ccn(C)c1=S
inactive: outcome [1] | outcome [2] | outcome [3] | outcome [4] | outcome [5] | Potency [7] | Potency [8] | outcome [9] | outcome [10] | Potency [11] | Potency [12] | Potency [13] | Potency [15] | outcome [16] | outcome [17] | Potency [18] | Potency [19] | outcome [20]

COCCCN
inactive: outcome [1] | outcome [2] | outcome [3] | outcome [4] | outcome [5] | Potency [7] | outcome [9] | outcome [10] | Potency [11] | Potency [12] | Potency [13] | Potency [15] | outcome [16] | outcome [17] | Potency [18] | Potency [19] | outcome [20]

COc1cc(OC)c(C(=O)CCCN2CCCC2)c(OC)c1
inactive: outcome [1] | outcome [2] | outcome [3] | outcome [5] | Potency [7] | Potency [8] | outcome [9] | outcome [10] | Potency [11] | Potency [12] | Potency [13] | max response [14] -11.2% and -1.98% | Potency [15] | outcome [16] | outcome [17] | Potency [18] | Potency [19] | outcome [20]
